Measurements reported in PubChem BioAssay (Tox21).
Values without a mark were called inactive. Results filed as inconclusive are left out. A call without a number means that no potency is given here. The source made the active and inactive calls. Unless noted, the call rests on the fitted dose curve.

Columns and labels:
[1] = Nuclear factor erythroid 2-related factor 2/antioxidant responsive element (Nrf2/ARE) small molecule agonists: qHTS cell viability counter screen in human keratinocytes (AID 1919968; active means well fitted curve in the direction sought with a large enough effect in the repeat runs; an effect the other way counts as inactive or inconclusive; further: nearly all actives have a fitted effect of over 55% in size)
How it was run: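 KeratinoSens cells (HaCaT keratinocytes stably carrying an ARE-luciferase reporter) were seeded at 1,500 cells/well and rested 5 h at 37 C/5% CO2. They were then exposed to compounds in DMSO for 23 h. Viability was read by CellTiter-Fluor fluorescence after 1 h.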

[2] = Nuclear factor erythroid 2-related factor 2/antioxidant responsive element (Nrf2/ARE) small molecule agonists: luciferase reporter gene qHTS assay in human keratinocytes (AID 1919969); further: nearly all actives have a fitted effect of over 35% in size
[3] = molecular target: Gonadotropin-releasing hormone receptor (Homo sapiens) (UniProt P30968); test: Human gonadotropin-releasing hormone receptor (GnRHR) small molecule agonists, calcium flux assay in GnRHR-HEK293 cells (AID 1920063); further: nearly all actives have a fitted effect of over 35% in size
How it was run: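 HEK293 cells stably expressing human GnRHR were plated 18 h at 37 °C, loaded with calcium dye 1 h at 37 °C, then given compound in agonist mode; fluorescence (Ex/Em 480/540) read kinetically for 3 min at 1 s intervals.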

[4] = molecular target: KiSS-1 receptor (Homo sapiens) (UniProt Q969F8); test: Human kisspeptin (KISS1R) small molecule agonists, calcium flux assay in KISS1R-HEK293 cells (AID 1920064; active means well fitted curve in the direction sought with a large enough effect in the repeat runs; an effect the other way counts as inactive or inconclusive)
How it was run: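 HEK293 cells stably expressing human KISS1R were plated 18 h at 37 °C, loaded with calcium dye for 1 h at 37 °C, then given compound by pin tool. Fluorescence (Ex/Em 480/540) was read kinetically for 3 min.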

[5] = G protein-coupled receptor (GPCR) small molecule agonists, calcium flux assay: HEK293 wild type cell line counter screen (AID 1920065)
How it was run: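 Cells were plated and cultured 18 h at 37 C/5% CO2, then loaded with calcium dye for 1 h at 37 C. Compounds in DMSO were pin-transferred in agonist mode, and fluorescence (Ex/Em 480/540) was read kinetically for 3 min at 1 s intervals.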

[6] = p53 small molecule agonists, cell-based qHTS assay with rat liver microsomes: qHTS cell viability counter screen (AID 1963580); further: nearly all actives have a fitted effect of over 45% in size
How it was run: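 p53RE-bla HCT-116 cells were exposed 16 h at 37 C to compounds with rat liver microsomes (0.5 mg/mL) and NADPH (0.5 mg/mL). Viability was measured in the same wells as ATP content by CellTiter-Glo luminescence.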

[7] = p53 small molecule agonists, cell-based qHTS assay: qHTS cell viability counter screen (AID 1963581); further: nearly all actives have a fitted effect of over 45% in size
How it was run: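 p53RE-bla HCT-116 cells were exposed to compounds for 16 h at 37 C; after the beta-lactamase FRET read in the same wells, CellTiter-Glo was added and luminescence (intracellular ATP) read after 30 min at room temperature.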

[8] = p53 small molecule agonists, cell-based qHTS assay (AID 1963582; active means well fitted activation curve with a large enough effect in the signal ratio in the repeat runs, not every such curve was filed as active; the % refers to the signal ratio)
How it was run: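 p53RE-bla beta-lactamase reporter cells rested 5 h at 37 C/5% CO2, then received compounds in DMSO by pin transfer and were incubated 16 h at 37 C. LiveBLAzer B/G FRET substrate was loaded for 2 h at room temperature before fluorescence reading.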

[9] = molecular target: 5-hydroxytryptamine receptor 2A (Homo sapiens) (UniProt P28223); test: 5-hydroxytryptamine receptor 2A (HTR2A) small molecule antagonists, cell-based qHTS assay (AID 1963586); further: nearly all actives have a fitted effect of over 45% in size
How it was run: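 Antagonist-mode intracellular calcium assay: DOI (4 nM) added after 5 min compound pre-incubation at room temperature to dye-loaded HTR2A-CHO cells. Fluorescence followed for 3 min, sampled every second.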

[10] = molecular target: 5-hydroxytryptamine receptor 2A (Homo sapiens) (UniProt P28223); test: 5-hydroxytryptamine receptor 2A (HTR2A) small molecule agonists, cell-based qHTS assay (AID 1963587); further: nearly all actives have a fitted effect of over 30% in size
How it was run: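 CHO cells stably expressing human HTR2A, plated 18 h, loaded with calcium dye 1 h at 37 C. Agonist mode: compounds added and intracellular calcium fluorescence recorded kinetically for 2 min at 1 sec intervals.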

[11] = molecular target: Muscarinic acetylcholine receptor M1 (Homo sapiens) (UniProt P11229); test: Cholinergic receptor muscarinic 1 (CHRM1) small molecule antagonists, cell-based qHTS assay (AID 1963588); further: nearly all actives have a fitted effect of over 40% in size; further: potency means the concentration at half of the fitted maximal effect
How it was run: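 CHRM1-CHO calcium-flux assay, antagonist mode. Cells were seeded 18 h, dye-loaded 1 h at 37 C and given compound for 5 min at RT, then acetylcholine was added at 50nM. FDSS fluorescence was read 3 min; 15 concentrations, three runs.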

[12] = cAMP Responsive Elements (CRE) small molecule agonists, cell-based qHTS assay (AID 1963590)
How it was run: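 CRE-bla HEK 293T cells in DMEM with 10% dialyzed FBS, NEAA, pyruvate and 25 mM HEPES were plated 18 h at 37 C/5% CO2, then exposed to compounds in DMSO for 3 h before LiveBLAzer B/G FRET substrate addition.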

[13] = cAMP Responsive Elements (CRE) small molecule antagonists, cell-based qHTS assay (AID 1963591; active means well fitted inhibition curve with a large enough effect in the signal ratio in the repeat runs, not every such curve was filed as active; the % refers to the signal ratio)
How it was run: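 CRE-bla HEK293T cells were plated 18 h at 37 °C/5% CO2, pinned with compound in DMSO, then stimulated with NKH477 at 0.25 uM final for 3 h. LiveBLAzer B/G FRET substrate was added and plates incubated 2 h at room temperature.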

[14] = molecular target: Beta-2 adrenergic receptor (Homo sapiens) (UniProt P07550); test: Adrenergic beta2 receptor (ADRB2) small molecule antagonists, cell-based qHTS assay (AID 1963592); further: series mostly up to about 92 µM; nearly all actives have a fitted effect of over 50% in size
How it was run: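 Cells (CHO, stable ADRB2 overexpression) incubated 18-20hr at 37C; compounds added from DMSO; agonist mix (1nM isoproterenol, 100uM IBMX, 25uM Ro-20-1724) added; 0.5hr RT; d2-cAMP and anti-cAMP-cryptate added; 1hr RT; 665/615 nm read.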

[15] = molecular target: D(2) dopamine receptor (Homo sapiens) (UniProt P14416); test: Dopamine D2 receptor (DRD2) small molecule agonists, cell-based qHTS assay (AID 1963594); further: nearly all actives have a fitted effect of over 35% in size
How it was run: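 HEK293 cells stably expressing human DRD2, pre-treated with PDE inhibitor Ro20-1724 (0.1 mM final) and compound 10 min at room temperature, then stimulated with NKH477 (200nM […]) for 30 min. cAMP read by HTRF (665/620 nm).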

[16] = molecular target: D(2) dopamine receptor (Homo sapiens) (UniProt P14416); test: Dopamine D2 receptor (DRD2) small molecule antagonists, cell-based qHTS assay (AID 1963595; active means well fitted inhibition curve with a large enough effect in the signal ratio in the repeat runs, with a control signal flat; the % refers to the signal ratio; further: potency means the concentration at half of the fitted maximal effect)
How it was run: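 Cells were plated and grown for 24 h at 37 °C. Ro20-1724 (0.1 mM final) went in first, then compound for 10 min. NKH477 (200 nM) with quinpirole (12 nM) followed for 30 min at RT, then HTRF detection reagents for 1 h.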

[17] = p53 small molecule agonists, cell-based qHTS assay with human liver microsomes: qHTS cell viability counter screen (AID 1963579); further: nearly all actives have a fitted effect of over 45% in size
How it was run: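 After the 460/530 nm beta-lactamase read, CellTiter-Glo was added to the same wells and luminescence measured after 30 min at room temperature, giving viability of p53RE-bla cells treated 16 h with compounds plus microsomes and NADPH.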

[18] = p53 small molecule agonists, cell-based qHTS assay with human liver microsomes (AID 1963577);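 further: p53 response element beta-lactamase reporter cells with liver microsomes plus NADPH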
How it was run: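 Steps: plate p53RE-bla cells, incubate 5 h at 37 C; add compound in DMSO; add microsomes (0.5 mg/mL final) and NADPH (0.5 mg/mL final); incubate 16 h at 37 C; add LiveBLAzer, 2 h RT; read fluorescence.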

[19] = p53 small molecule agonists, cell-based qHTS assay with rat liver microsomes (AID 1963578)
How it was run: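 Metabolic activation is supplied by rat liver microsomes with NADPH (each 0.5 mg/mL final). p53RE-bla cells incubate with compound 16 h at 37 C; reporter activity is measured by LiveBLAzer fluorescence.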

[20] = molecular target: Muscarinic acetylcholine receptor M1 (Homo sapiens) (UniProt P11229); test: Cholinergic receptor muscarinic 1 (CHRM1) small molecule agonists, cell-based qHTS assay (AID 1963589); further: nearly all actives have a fitted effect of over 35% in size
How it was run: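 CHO cells stably expressing human CHRM1, seeded 18 h at 37 C/5% CO2, dye-loaded 1 h at 37 C, then given compound in agonist mode; intracellular calcium fluorescence read kinetically at 1 s intervals. Fifteen concentrations, three independent runs.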

Sequence of 5-hydroxytryptamine receptor 2A (Homo sapiens) (P28223 whole entry, looked up): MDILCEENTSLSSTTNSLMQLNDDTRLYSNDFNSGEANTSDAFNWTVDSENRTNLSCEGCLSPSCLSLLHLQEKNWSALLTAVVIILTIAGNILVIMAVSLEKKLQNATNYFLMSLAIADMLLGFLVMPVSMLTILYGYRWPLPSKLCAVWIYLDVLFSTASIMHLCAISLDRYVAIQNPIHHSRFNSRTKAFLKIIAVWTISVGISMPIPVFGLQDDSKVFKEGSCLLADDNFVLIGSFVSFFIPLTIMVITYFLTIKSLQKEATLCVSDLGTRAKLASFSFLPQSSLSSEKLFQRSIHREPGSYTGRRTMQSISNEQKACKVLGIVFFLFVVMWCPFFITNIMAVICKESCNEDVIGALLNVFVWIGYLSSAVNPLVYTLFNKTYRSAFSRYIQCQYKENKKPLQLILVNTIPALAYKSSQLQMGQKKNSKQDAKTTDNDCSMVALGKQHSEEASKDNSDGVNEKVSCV
Sequence of Beta-2 adrenergic receptor (Homo sapiens) (P07550 whole entry, looked up): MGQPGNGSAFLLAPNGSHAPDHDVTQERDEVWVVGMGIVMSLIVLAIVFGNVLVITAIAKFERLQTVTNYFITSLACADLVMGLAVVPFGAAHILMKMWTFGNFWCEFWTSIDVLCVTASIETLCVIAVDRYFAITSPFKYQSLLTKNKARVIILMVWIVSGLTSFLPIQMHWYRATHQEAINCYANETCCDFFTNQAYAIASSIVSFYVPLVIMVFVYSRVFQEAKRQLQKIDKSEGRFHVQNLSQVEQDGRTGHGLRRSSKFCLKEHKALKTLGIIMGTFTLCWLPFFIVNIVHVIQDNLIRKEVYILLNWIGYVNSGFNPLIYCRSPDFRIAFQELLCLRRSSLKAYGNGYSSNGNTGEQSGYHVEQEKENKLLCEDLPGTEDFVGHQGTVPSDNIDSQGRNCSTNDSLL
Sequence of Muscarinic acetylcholine receptor M1 (Homo sapiens) (P11229 whole entry, looked up): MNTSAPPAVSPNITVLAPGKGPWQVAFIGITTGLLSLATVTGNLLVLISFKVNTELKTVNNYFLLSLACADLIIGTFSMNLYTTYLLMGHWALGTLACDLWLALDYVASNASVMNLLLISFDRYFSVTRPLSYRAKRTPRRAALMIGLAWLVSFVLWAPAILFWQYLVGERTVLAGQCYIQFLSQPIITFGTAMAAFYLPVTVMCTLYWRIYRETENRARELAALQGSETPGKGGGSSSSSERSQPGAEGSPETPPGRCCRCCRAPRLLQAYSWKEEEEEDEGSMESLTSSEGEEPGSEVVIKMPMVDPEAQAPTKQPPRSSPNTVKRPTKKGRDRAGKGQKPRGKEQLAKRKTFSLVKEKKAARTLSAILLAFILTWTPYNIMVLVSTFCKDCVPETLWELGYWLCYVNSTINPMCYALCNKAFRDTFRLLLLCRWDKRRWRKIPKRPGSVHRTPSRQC
Sequence of Gonadotropin-releasing hormone receptor (Homo sapiens) (P30968 whole entry, looked up): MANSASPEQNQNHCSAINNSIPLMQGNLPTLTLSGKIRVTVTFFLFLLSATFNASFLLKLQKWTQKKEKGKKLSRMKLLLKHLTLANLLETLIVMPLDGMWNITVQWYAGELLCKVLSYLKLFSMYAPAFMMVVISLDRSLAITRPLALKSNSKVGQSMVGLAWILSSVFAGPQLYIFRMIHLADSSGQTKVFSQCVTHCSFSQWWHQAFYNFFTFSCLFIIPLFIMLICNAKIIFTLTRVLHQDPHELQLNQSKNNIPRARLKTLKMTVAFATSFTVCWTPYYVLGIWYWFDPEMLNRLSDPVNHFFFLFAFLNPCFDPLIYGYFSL
Sequence of D(2) dopamine receptor (Homo sapiens) (P14416 whole entry, looked up): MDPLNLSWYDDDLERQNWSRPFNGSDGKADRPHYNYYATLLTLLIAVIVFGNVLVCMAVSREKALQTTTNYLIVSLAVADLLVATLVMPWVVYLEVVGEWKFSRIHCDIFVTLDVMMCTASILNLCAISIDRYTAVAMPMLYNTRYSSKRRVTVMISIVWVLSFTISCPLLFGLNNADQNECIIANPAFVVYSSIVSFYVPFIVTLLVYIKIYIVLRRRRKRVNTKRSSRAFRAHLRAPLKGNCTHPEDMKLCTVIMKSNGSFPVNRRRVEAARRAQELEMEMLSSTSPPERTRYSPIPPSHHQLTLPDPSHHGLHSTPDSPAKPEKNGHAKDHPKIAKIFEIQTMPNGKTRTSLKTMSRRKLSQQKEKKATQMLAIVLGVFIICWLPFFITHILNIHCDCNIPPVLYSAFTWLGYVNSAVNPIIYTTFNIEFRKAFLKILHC
Sequence of KiSS-1 receptor (Homo sapiens) (Q969F8 whole entry, looked up): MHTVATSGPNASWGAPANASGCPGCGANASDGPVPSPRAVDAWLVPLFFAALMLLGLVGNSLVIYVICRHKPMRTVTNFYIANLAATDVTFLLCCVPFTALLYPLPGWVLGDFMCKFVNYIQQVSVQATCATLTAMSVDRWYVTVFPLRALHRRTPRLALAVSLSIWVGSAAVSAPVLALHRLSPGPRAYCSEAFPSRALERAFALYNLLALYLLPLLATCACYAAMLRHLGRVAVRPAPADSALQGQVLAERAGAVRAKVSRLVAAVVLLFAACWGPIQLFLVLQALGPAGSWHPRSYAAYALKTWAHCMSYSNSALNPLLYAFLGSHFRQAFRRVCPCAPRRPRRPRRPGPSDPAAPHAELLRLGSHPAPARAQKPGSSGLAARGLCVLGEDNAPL

## C[C@@H]1CC[C@@]2(OC1)O[C@H]1C[C@H]3[C@@H]4CC[C@H]5C[C@@H](O)CC[C@]5(C)[C@H]4CC(=O)[C@]3(C)[C@H]1[C@@H]2C
[1]
  activity change, negative = cytotoxicity: -14.4% [at 8.39 µM]
[2]
  activity, positive = activation: -0.515% [at 8.39 µM]
[3]
  activity change: -0.98% [at 5.22 µM, stronger effect = higher value]
[4]
  activation: 0.0336% [at 6.97 µM]
[5]
  activation: 1.09% [at 5.23 µM]
[6]
  activity change, negative = cytotoxicity: 5.02% [at 5.99 µM]
[7]
  activity change, negative = cytotoxicity: -10.7% [at 5.99 µM]
[8]
  activation: -0.0756% [at 5.99 µM]
[9]
  activity, negative = inhibition: 89.9% [at 5.62 µM]
[10]
  activation: -0.761% [at 7.02 µM]
[11]
  activity, negative = inhibition: 4.81% [at 5.58 µM]
[12]
  activation: -0.0414% [at 8.39 µM]
[13]
  activity change, negative = inhibition: 0.931% [at 8.39 µM]
[14]
  activity change, negative = inhibition: -3.89% [at 8.39 µM]
[15]
  activation: -11.7% [at 8.39 µM]
[16]
  activity change, negative = inhibition: -1.11% [at 8.38 µM]

## CO[C@@]1(NC(=O)CSCC#N)C(=O)N2C(C(=O)O)=C(CSc3nnnn3C)CS[C@@H]21
[1]
  Potency: inactive
[2]
  Potency: inactive
[3]
  Potency: inactive
[4]
  outcome: inactive
[5]
  outcome: inactive
[17]
  Potency: inactive
[6]
  Potency: inactive
[8]
  Potency: inactive
[12]
  Potency: inactive
[13]
  Potency: inactive
[14]
  Potency: inactive
[15]
  Potency: inactive

## C=CCCCC
[1]
  Potency: inactive
[2]
  Potency: inactive
[3]
  Potency: inactive
[4]
  outcome: inactive
[18]
  Potency: inactive
[19]
  Potency: inactive
[17]
  Potency: inactive
[6]
  Potency: inactive
[7]
  Potency: inactive
[8]
  Potency: inactive
[9]
  Potency: inactive
[10]
  Potency: inactive
[11]
  Potency: inactive
[20]
  Potency: inactive
[12]
  Potency: inactive
[13]
  Potency: inactive
[14]
  Potency: inactive
[15]
  Potency: inactive
[16]
  Potency: inactive

## CCc1cc(Cl)c(OC)c(C(=O)NC[C@@H]2CCCN2CC)c1O
[1]
  Potency: inactive
[2]
  Potency: inactive
[3]
  Potency: inactive
[4]
  outcome: inactive
[18]
  Potency: inactive
[19]
  Potency: inactive
[17]
  Potency: inactive
[6]
  Potency: inactive
[8]
  Potency: inactive
[11]
  Potency: inactive
[20]
  Potency: inactive
[12]
  Potency: inactive
[13]
  Potency: inactive
[16]
  Potency: 3.3 nM (active)

## C[N+]12CCC(CC1)C(OC(=O)C(O)(c1ccccc1)c1ccccc1)C2 (configuration not stated)
[1]
  Potency: inactive
[2]
  Potency: inactive
[3]
  Potency: inactive
[4]
  outcome: inactive
[18]
  Potency: inactive
[19]
  Potency: inactive
[17]
  Potency: inactive
[8]
  Potency: inactive
[9]
  Potency: inactive
[10]
  Potency: inactive
[11]
  Potency: 1.3 nM (active)
[20]
  Potency: inactive
[12]
  Potency: inactive
[13]
  Potency: inactive
[15]
  Potency: inactive
[16]
  Potency: inactive

## CCC(=O)O[C@]1(C(=O)COC)[C@@H](C)C[C@H]2[C@@H]3CCC4=CC(=O)C=C[C@]4(C)C3(F)[C@@H](O)C[C@@]21C (some centres not stated)
[1]
  Potency: inactive
[2]
  Potency: inactive
[3]
  Potency: inactive
[4]
  outcome: inactive
[18]
  Potency: inactive
[19]
  Potency: inactive
[17]
  Potency: inactive
[6]
  Potency: inactive
[8]
  Potency: inactive
[10]
  Potency: inactive
[11]
  Potency: inactive
[20]
  Potency: inactive
[14]
  Potency: inactive
[16]
  Potency: inactive

## NC(N)=NC(=O)Cc1c(Cl)cccc1Cl
[1]
  Potency: inactive
[2]
  Potency: inactive
[3]
  Potency: inactive
[4]
  outcome: inactive
[18]
  Potency: inactive
[19]
  Potency: inactive
[17]
  Potency: inactive
[6]
  Potency: inactive
[7]
  Potency: inactive
[8]
  Potency: inactive
[12]
  Potency: inactive
[13]
  Potency: inactive
[14]
  Potency: inactive
[16]
  Potency: inactive

## CC1OCCC1=O (configuration not stated)
[1]
  Potency: inactive
[2]
  Potency: inactive
[3]
  Potency: inactive
[4]
  outcome: inactive
[18]
  Potency: inactive
[19]
  Potency: inactive
[17]
  Potency: inactive
[7]
  Potency: inactive
[8]
  Potency: inactive
[9]
  Potency: inactive
[10]
  Potency: inactive
[11]
  Potency: inactive
[12]
  Potency: inactive
[13]
  Potency: inactive
[14]
  Potency: inactive
[15]
  Potency: inactive
[16]
  Potency: inactive
